NOD2-RIPK2 inh: NOD2-RIPK2 protein interaction inhibition | O43353 | inhibition, % at 4.98 µM | AID 624267 | actives 0.38% (n = 360,000) | CHO BLA complementation NOD2-RIPK2, CCF4 ratio; in the data active means inhibition above about 21%;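 further: 0% = vehicle only and 100% = reference blocker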
Target sequence (O43353 whole entry, looked up): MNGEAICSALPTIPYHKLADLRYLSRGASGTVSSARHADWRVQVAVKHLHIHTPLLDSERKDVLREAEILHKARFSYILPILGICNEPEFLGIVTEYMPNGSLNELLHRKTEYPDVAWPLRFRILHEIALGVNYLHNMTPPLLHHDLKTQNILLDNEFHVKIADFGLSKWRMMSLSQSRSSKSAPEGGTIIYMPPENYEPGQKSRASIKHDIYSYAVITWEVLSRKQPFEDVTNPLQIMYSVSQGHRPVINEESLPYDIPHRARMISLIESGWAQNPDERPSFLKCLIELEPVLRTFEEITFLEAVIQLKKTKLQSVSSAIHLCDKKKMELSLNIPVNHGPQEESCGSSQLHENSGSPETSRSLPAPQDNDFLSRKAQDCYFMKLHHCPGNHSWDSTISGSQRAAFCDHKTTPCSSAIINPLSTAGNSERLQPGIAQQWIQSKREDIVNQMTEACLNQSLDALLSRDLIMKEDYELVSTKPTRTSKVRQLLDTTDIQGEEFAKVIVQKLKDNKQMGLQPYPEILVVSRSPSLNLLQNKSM
HSF-1 act: increases HSF-1 driven luciferase reporter signal | NIH3T3-HGL HSF-1 luciferase reporter, MG132, 8 h; 100% = twice DMSO control signal | activation, % at 9 µM | actives 1.7% (n = 300,000);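 active means mean replicate activation of at least 50% with a set share of replicates each reaching 50%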;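 further: 0% = median of the neutral control wells and 100% = twice that signal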
HSF1 inh: HSF1 inhibition; NIH3T3-HGL HSE-luciferase, MG132-induced, luminescence 8 h; hits give low values; activity change, negative = inhibition, % at 7.5 µM (by protocol); actives 0.77% (n = 300,000); AID 2098;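 active means more than half of replicate wells show activity change below -50%, luminescence cut by over half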;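 further: luciferase reports HSF-1 transcriptional activity via heat shock element; 0% = median of DMSO wells and -100% = zero luminescence signal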
TLR4-MyD88 BLA: inhibitors of human TLR4-MyD88 binding; O00206+Q99836; HeLa CL3-4 TLR4/MyD88 BLA complementation, FRET ratio; inhibition, % at 8.4 µM; actives 0.18% (n = 200,000); in the data active means inhibition above about 25%;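 further: 0% = vehicle and 100% = reference inhibitor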
TLR9-MyD88 inh: inhibitors of human TLR9-MyD88 binding | AID 504734 | Q9NR96+Q99836 | actives 0.21% (n = 340,000) | CHO BLA complementation TLR9-MyD88, CCF4 FRET ratio | inhibition, % at 4.98 µM;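 active means inhibition above the mean over all tested compounds plus 3 SD, cut at about 21% in these data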;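 further: 0% = DMSO only wells and 100% = clavulanate BLA inhibitor control wells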
An asterisk follows results filed as active; x = no result shown. Rows were chosen to be rich in hits. Some 2.4% of all compounds tested hit in one or more screens of this group.

SMILES	NOD2-RIPK2 inh	HSF-1 act	HSF1 inh	TLR4-MyD88 BLA	TLR9-MyD88 inh
O=C1/C(=C/c2ccc([N+](=O)[O-])cc2)C=C(c2ccccc2)N1c1ccccc1	0.1	35.4	16.7	8.9	4.5
CCN(C[C@H]1N[C@@](Cc2ccccc2)(C(=O)OC)[C@H]2C(=O)N(C)C(=O)[C@@H]12)S(=O)(=O)c1ccc(C(C)(C)C)cc1	2.7	x	x	x	7.7
Cc1cc(S(=O)(=O)Nc2ccc(C(=O)NCC(C)(C)N3CCOCC3)cc2)ccc1F	-5.1	-75.4	-68.5*	x	6.0
O=c1oc2ccc(Br)cc2cc1-c1nc2ccccc2o1	0.4	-15.4	-9.6	-3.8	-26.2
CC(=O)c1cccc(NC(=O)c2ccc([N+](=O)[O-])o2)c1	-8.5	54.8*	45.3	x	0.6
CNC(=O)C1CC(=O)N(c2ccc(OCC(=O)N3CCCC3)cc2)C1 (stereo not drawn)	-8.2	53.9*	12.9	x	-0.5
O=C(Nc1nc(-c2ccccc2)cs1)c1ccco1	2.0	14.0	21.3	x	-1.6
C#CCOc1c(Cl)cc(/C=C2/C(=O)ON=C2C)cc1OCC	-23.1	52.1*	16.0	x	-2.0
O=C1CC(NNc2ccccc2)C(=O)N1c1ccccc1 (stereo not drawn)	-3.8	63.0*	15.5	-13.2	3.0
C=CCNC(=O)C1CC(=O)N(c2ccc(OCC(=O)Nc3ccc(C)cc3)cc2)C1 (stereo not drawn)	-11.7	-26.6	-10.3	10.0	1.1
COc1cccc(C(=O)NC(C)CCc2ccccc2)c1 (stereo not drawn)	9.3	5.0	-0.3	x	-10.7
CC1CCCCC12NC(=O)N(CC(=O)N1CCN(C(=O)c3ccco3)CC1)C2=O (stereo not drawn)	-1.3	x	x	x	-5.7
O=C(N/N=C/C=C\c1ccccc1[N+](=O)[O-])c1cc(-c2ccc3ccccc3c2)n[nH]1	-10.1	64.0*	13.9	1.4	-0.2
CS(=O)(=O)c1ccc2nc(NC(=O)Nc3cccc(Cl)c3)sc2c1	4.8	98.6*	45.7	4.7	-9.3
O=C(CCl)Nc1ccc(N=Nc2ccccc2)cc1	2.3	67.7*	56.0	-10.5	3.4
CCCOC1CCCN(C(=O)c2cc(COc3c(F)cccc3F)on2)C1 (stereo not drawn)	-5.8	57.7*	41.6	x	0.0
CC[C@@]1(C(=O)OC)N[C@H](CN(C)C(=O)c2ccc(C(C)(C)C)cc2)[C@@H]2C(=O)N(Cc3ccccc3)C(=O)[C@@H]21	-2.4	x	x	x	-0.7
COc1cc(CNC[C@H]2O[C@@H](n3cc(C)c(=O)[nH]c3=O)C[C@@H]2O)ccc1OCc1cccc(Cl)c1	-3.8	x	x	x	9.3
COCCNC(=O)C(=O)Nc1cc2c3c(c1)CCC(=O)N3CCC2	6.2	-10.3	-4.0	x	3.9
CCOC(=O)N1CCC(NC(=O)c2cccs2)CC1	-14.1	66.5*	25.3	x	-4.3
CN1C[C@@H]2[C@@H]3C(=O)N(C)C(=O)[C@@H]3[C@](C)(C1=O)N2C(=O)c1ccc(Cl)c(Cl)c1	-3.5	x	x	x	-0.5
COc1ccc(S(=O)(=O)N2CCOC2CNC(=O)C(=O)NCCCN2CCCC2=O)cc1OC (stereo not drawn)	5.0	x	x	x	-5.6
COc1ccc(N2C(=O)CC(NNc3nc4ccccc4s3)C2=O)cc1 (stereo not drawn)	0.8	113.7*	59.6	x	x
COCCN(C(=S)Nc1c(C)cccc1C)C(C)c1cccnc1 (stereo not drawn)	-4.3	-62.1	-51.8*	5.8	12.2
Nc1ccn([C@@H]2O[C@H](C(=O)N3CCSC3)[C@@H](O)[C@H]2O)c(=O)n1	-5.9	x	x	x	x
SMILES	NOD2-RIPK2 inh	HSF-1 act	HSF1 inh	TLR4-MyD88 BLA	TLR9-MyD88 inh
O=C(Nc1ccc(N2CCOCC2)cc1)c1cc(-c2ccncc2)nc2ccccc12	-10.4	-62.9	-51.9*	x	3.3
O=C(/C=C/c1ccc(F)cc1)NC(=S)N1CCN(c2ccccn2)CC1	-4.7	59.3*	50.8	x	-6.6
C/C(=C\c1ccc(N)cc1)c1nc2ccccc2[nH]1	9.2	31.8	21.3	x	2.0
COc1ccc(CN2CCN(C(=O)Cn3nc(C)n4cccc4c3=O)CC2)c(OC)c1OC	-1.8	13.6	-5.2	x	-5.6
COc1ccccc1N1CCN(C(c2ccc(N(C)C)cc2)c2nnnn2CCc2ccccc2)CC1 (stereo not drawn)	9.1	-78.5	-72.3*	9.4	-1.5
CCOC(=O)c1ccc(COc2ccc(C(C)C)cc2)o1	2.8	54.1*	25.0	-5.3	6.8
Cc1ccc(C(=O)c2nccn2C)cc1C	1.4	30.6	7.7	x	7.0
CCCn1nc([N+](=O)[O-])c(C(C#N)c2nc3ccccc3o2)c(Cl)c1=O (stereo not drawn)	-7.6	97.3*	76.4	0.9	-4.4
CCCN1C(=O)c2ccc(C(=O)Nc3nccs3)cc2C1=O	-16.6	-3.9	1.5	-7.7	-3.9
CC1(C)CC(=O)C/C(=N/NC(=O)COc2ccc3ccccc3c2Br)C1	9.1	7.8	8.4	x	0.7
COc1cc(NC(=O)COC(=O)CO/N=C(\C)c2ccc3c(c2)OCO3)cc(OC)c1OC	-12.6	15.1	-0.4	x	-1.1
Cc1ccc(/C=C/C(=O)OCC(=O)NCCN2C(=O)CSC2=O)o1	0.9	-79.4	-72.9*	0.0	1.7
Cc1ccc(/C=C/c2ccc3cccc(O)c3n2)s1	2.8	85.0*	50.9	x	2.6
Cc1cc(C)cc(OCC(O)CN2C(=O)NC(C)(C)C2=O)c1 (stereo not drawn)	-5.1	64.1*	35.6	-4.5	-3.3
Cc1nnc(SCC(=O)NNC(=O)COc2ccc(Cl)cc2)n1C	-2.0	29.3	-0.2	x	6.4
CCCCC1(C)NC(=O)N(CC(=O)Nc2cc(S(=O)(=O)N3CCOCC3)ccc2Cl)C1=O (stereo not drawn)	0.5	x	x	x	2.0
Cc1occc1-c1nnc(SCC(=O)Nc2ccccc2)n1C	-5.0	-85.2	-81.8*	9.2	-3.4
O=C(NC(=S)N1CCN(c2ccc(O)cc2)CC1)c1cccs1	-8.3	-0.4	-2.3	x	-2.8
CC1(C)CC(=O)C(C=Nc2cccnc2)=C(O)C1	-9.0	132.6*	79.3	-2.7	0.3
C=CCOC(=O)/C(=C/c1cccc2ccccc12)NC(=O)c1ccccc1	-1.7	72.3*	54.1	-1.7	-13.1
CC(=O)Nc1ccc(N=Nc2ccccc2)cc1	5.6	59.7*	22.3	13.2	-13.2
COc1ccccc1OCCCOc1ccc(C)cc1Br	-1.6	56.6*	35.5	2.2	-1.9
CCN(CC)C(=O)CSc1nc2c(sc(=S)n2CC)c(=O)n1-c1ccccc1	10.9	4.0	8.5	4.7	-8.1
CC(=O)C1=C(O)C(=O)N(c2ccc(S(N)(=O)=O)cc2)C1c1cccc([N+](=O)[O-])c1 (stereo not drawn)	2.7	1.1	1.8	x	-8.8
Cc1noc(NS(=O)(=O)c2ccc(NC(=O)c3ccc(Cl)c(S(=O)(=O)N(C)c4ccccc4)c3)cc2)c1C	3.3	x	x	x	-8.7
O=c1c(-c2cnn(-c3ccccc3)c2)coc2cc(O)ccc12	1.5	94.2*	73.2	-14.9	-15.4
Cc1cc(-c2nnc(SCC(=O)Nc3ccccc3C(F)(F)F)o2)c(C)n1-c1ccccc1	-4.2	-59.4	-56.0*	-2.5	6.8
Cn1cccc1C1C=C(c2ccc(C(C)(C)C)cc2)Nc2ncnn21 (stereo not drawn)	3.1	15.2	6.2	x	1.1
CSCCC(NC(=O)COc1ccccc1)C(=O)N1CCCC(C)C1 (stereo not drawn)	-1.8	9.8	6.7	x	-7.1
Oc1ccc(/C=N/N(c2ccccc2)c2ccccc2)cc1O	1.1	82.6*	32.8	x	12.2

Screens: PubChem BioAssay, several laboratories
